Data: ChEMBL document CHEMBL3433997, “St. Jude Leishmania screening dataset” (2016)
Values joined by “and” are separate entries in the source; they are usually repeats but may differ in a detail not shown here. Identical values can stand only once.

Target: Solute carrier family 2, facilitated glucose transporter member 1 (Homo sapiens) (UniProt P11166)
Assay: ST_JUDE_LEISH: Cytotoxicity at 2uM final concentration against transgenic Leishmania Mexicana promastigotes LmGLUT1 that are glucose transport deficient and complemented with the human glucose transporter GLUT1. Activity is measured by DNA content using SYBR green in vitro
Type: functional

Chain of Solute carrier family 2, facilitated glucose transporter member 1 (Homo sapiens) (P11166 whole entry): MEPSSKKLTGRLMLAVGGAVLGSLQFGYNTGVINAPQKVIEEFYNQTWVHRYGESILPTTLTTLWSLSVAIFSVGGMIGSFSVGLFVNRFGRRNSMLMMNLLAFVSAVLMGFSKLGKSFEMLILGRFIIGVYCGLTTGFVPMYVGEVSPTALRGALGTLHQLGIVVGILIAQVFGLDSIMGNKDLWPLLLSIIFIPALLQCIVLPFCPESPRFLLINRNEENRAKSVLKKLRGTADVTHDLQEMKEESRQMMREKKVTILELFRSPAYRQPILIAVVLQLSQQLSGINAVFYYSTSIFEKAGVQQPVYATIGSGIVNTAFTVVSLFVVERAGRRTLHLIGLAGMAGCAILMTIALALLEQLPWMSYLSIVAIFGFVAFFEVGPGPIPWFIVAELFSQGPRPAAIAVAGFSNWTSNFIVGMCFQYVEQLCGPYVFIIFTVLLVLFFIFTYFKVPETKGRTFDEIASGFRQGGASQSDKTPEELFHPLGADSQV

Row | SMILES | inhibition
1 | CCN(CC)CCN1C(=O)C(O)(c2ccccc2Cl)c2c1cc(C#N)cc2C(F)(F)F (stereo unspecified) | 2.9%
2 | CC[C@H]1CN2CC[C@@H]1C[C@H]2[C@H](O)c1cc(N2CCC(C)CC2)nc2ccc(OC)cc12 | 7.8%
3 | O=C(NC1CCC(CN2CCC(c3c[nH]c4ccccc34)CC2)CC1)c1cn(Cc2ccccc2)c2ccccc12 (stereo unspecified) | 0.71%
4 | Cn1nc(C(F)(F)F)cc1-c1ccc(C(=O)NC2CCC(CN3CCC(c4c[nH]c5ccccc45)CC3)CC2)s1 (stereo unspecified) | 6.48%
5 | O=C(c1cc(C(F)(F)F)cc(C(F)(F)F)c1)N1CCC(CCN2CCC3(CC2)C(=O)NCN3c2ccccc2)CC1Cc1ccc(Cl)c(Cl)c1 (stereo unspecified) | 6.32%
6 | O=C(/C=C/c1ccc(Cl)c(Cl)c1)NC1C2CCC1CC(CN1CCC(c3c[nH]c4ccccc34)CC1)C2 (stereo unspecified) | 3.31%
7 | CC[C@H]1CN2CC[C@H]1C[C@H]2[C@@H](O)c1cc(OCCCN(C)C)nc2ccc(OC)cc12 | -1.68%
8 | Cc1ccccc1CNCC(O)c1cccc(C(F)(F)F)c1 (stereo unspecified) | 1.72%
9 | O=C(NC1CCC(CN2CCC(c3c[nH]c4ccccc34)CC2)CC1)c1cc(-c2cccc(Cl)c2)n(-c2ccc(Cl)cc2Cl)n1 (stereo unspecified) | 1.34%
10 | CN(c1ccnc(Nc2ccc(CS(C)(=O)=O)cc2)n1)C1CCN(Cc2ccccc2)CC1 | 2.04%
11 | CN1C2CCC1c1cc(NC(=O)c3cc(-c4ccc(Cl)cc4)cs3)ccc12 (stereo unspecified) | 8.89%
12 | O=C(/C=C/c1cc([N+](=O)[O-])ccc1Cl)NC1CCC(CN2CCC(c3c[nH]c4ccccc34)CC2)CC1 (stereo unspecified) | 2.1%
13 | CC[C@H]1C[N+]2([O-])CC[C@@H]1C[C@H]2[C@H](O)c1cc(-c2ccccc2)nc2ccc(OC)cc12 | 5.08%
14 | COc1cc(CN2CCN(c3ccnc(N(C)C4CCN(C)CC4)n3)CC2)cc(Cl)c1O | 5.87%
15 | COc1cc2c(c(OC)c1OC)C[C@H]1c3c(cc4c(c3-2)OCO4)CCN1C | -0.22%
16 | CCN1CCC(N2CCC(n3c(C)nc4cc(C(F)(F)F)ccc43)CC2)CC1 | 3.01%
17 | COC(=O)c1ccc(CC(C)NCC(O)c2cccc(Br)c2)cc1 (stereo unspecified) | -0.96%
18 | CN1CCC(COC(=O)C(O)(c2ccccc2)c2ccccc2)C1 (stereo unspecified) | 2.1%

Row | SMILES | inhibition
19 | CC[C@H]1CN2CC[C@H]1C[C@H]2[C@H](O)c1cc(-c2ccc(F)cc2)nc2ccc(OC)cc12 | 0.09%
20 | O=[N+]([O-])c1ccc(Oc2c(Cl)cc(S(=O)(=O)NC3CCC(CN4CCC(c5c[nH]c6ccccc56)CC4)CC3)cc2Cl)c(Cl)c1 (stereo unspecified) | 2.41%
21 | COc1ccc(C(=O)C2CC2CN2CC=C(c3c[nH]c4cccc(Br)c34)CC2)cc1 (stereo unspecified) | 4.26%
22 | COC(=O)c1sccc1NC(=S)NC1CCC(CN2CCC(c3c[nH]c4ccccc34)CC2)CC1 (stereo unspecified) | 4.17% and 2.22%
23 | O=C(/C=C/c1ccc(Cl)c(Cl)c1)N(Cc1ccccc1)C1CCC(CN2CCC(c3c[nH]c4ccccc34)CC2)CC1 (stereo unspecified) | 4.82%
24 | CC[C@H]1CN2CC[C@H]1C[C@H]2[C@H](O)c1ccnc2ccc(O)cc12 | 0.99%
25 | O=C(NC1CCN(CCc2c[nH]c3ccc(F)cc23)CC1)c1ncc(-c2ccccc2)[nH]1 | 4.04%
26 | CN(c1cc(NC(=O)c2cccs2)ccn1)C1CCN(Cc2ccccc2)CC1 | 0.59%
27 | Cc1[nH]c2c(C)cc(NS(C)(=O)=O)cc2c1C1CCN(CC2CCN(C(=O)/C=C/c3ccc(Cl)c(Cl)c3)CC2)CC1 | 1.48%
28 | CC(=O)N(Cc1cccc(-c2ccc(CNCCc3ccccc3)cc2)c1)C1CCN(Cc2ccccc2)CC1 | 4.3%
29 | COc1ccc2[nH]cc(C3CC4CCC(C3)N4CCC3CCN(C(=O)/C=C/c4ccc(Cl)c(Cl)c4)CC3)c2c1 (stereo unspecified) | -0.2%
30 | O=C(NC1CCC(CN2CCC(c3c[nH]c4ccccc34)CC2)CC1)c1ccc(-c2cc(C(F)(F)F)ccc2Cl)o1 (stereo unspecified) | 4%
31 | CCCCCCC(CC)c1cc(O)c2c(c1)OC(C)(C)c1ccncc1-2 (stereo unspecified) | 3.06%
32 | Cc1[nH]c2cc(F)ccc2c1C1=CCN(CCCCC2(C)C(=O)Nc3c(F)cccc32)CC1 (stereo unspecified) | 3.71%
33 | CC(=O)C1(c2ccccc2)CCN(CCC2(c3ccc(Cl)c(Cl)c3)CN(C(=O)Nc3cccc(C(F)(F)F)c3)CCO2)CC1 (stereo unspecified) | 7.51%
34 | CC[C@H]1CN2CC[C@@H]1C[C@H]2[C@H](O)c1cc(N2CCC(C(N)=O)CC2)nc2ccc(OC)cc12 | 8.84%
35 | COC(=O)c1ccc(CC(C)NCC(O)c2cccc(C(F)(F)F)c2)c(OC)c1 (stereo unspecified) | 6.43%
36 | CC(=O)N(Cc1cccc(-c2cccc(CNCc3ccc4c(c3)OCO4)c2)c1)C1CCN(Cc2ccccc2)CC1 | 6.88%
